Reference: article PMC5540273 (PLoS ONE, 2017)

Assays:
Conditions in all cases: concentration: 1 μM, replicates: in singlicate; n = 1
YANK2 = test system: T1, YANK2
T1 construct: gene STK32B

YANK3 = test system: T2, YANK3
T2 construct: gene STK32C

YES = test system: T3, YES
T3 construct: gene YES1

YSK1 = test system: T4, YSK1
T4 construct: gene STK25

YSK4 = test system: T5, YSK4
T5 construct: gene MAP3K19

ZAK = test system: ZAK
ZAP70 = test system: ZAP70
p38-alpha = test system: T6, p38-alpha
T6 construct: gene MAPK14

p38-beta = test system: T7, p38-beta
T7 construct: gene MAPK11

p38-delta = test system: p38-delta
p38-gamma = test system: T8, p38-gamma
T8 construct: gene MAPK12
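Also: KINOMEscan kinase panel screen.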

Row | Compound | %Inh (YANK2) [%] | %Inh (YANK3) [%] | %Inh (YES) [%] | %Inh (YSK1) [%] | %Inh (YSK4) [%] | %Inh (ZAK) [%] | %Inh (ZAP70) [%] | %Inh (p38-alpha) [%] | %Inh (p38-beta) [%] | %Inh (p38-delta) [%] | %Inh (p38-gamma) [%]
1 | O=C(Nc1n[nH]c2cc(-c3ccsc3)ccc12)C1CC1 [SB-732932] | 0 | 20 | 12 | 5 | 94.7 | 5 | 0 | 16 | 8 | 0 | 28
2 | Nc1cccc(-c2ccc3c(N)n[nH]c3c2)n1 [GSK2192730] | 0 | 0 | 0 | 26 | 83 | 10 | 3 | 8 | 0 | 22 | 0
3 | Cn1cnc2c(N)ncnc21 [SKF-97623] | 0 | 0 | 0 | 0 | 0 | 0 | 12 | 0 | 0 | 4 | 0
4 | COc1ccc(Nc2nccc(N3CCC(NC(=O)c4cc5ccccc5s4)C3)n2)cc1 (stereo not shown) [GSK1379738] | 6 | 0 | 17 | 7 | 47 | 60 | 0 | 20 | 0 | 42 | 9
5 | CN1c2ccc(-c3ccc(C(N)=O)cc3)cc2-c2[nH]ncc2S1(=O)=O | 0 | 0 | 0 | 0 | 0 | 5 | 5 | 0 | 4 | 38 | 0
6 | Cc1c(Cn2c(C)c(C)n3c(=O)cc(N4CCOCC4)nc23)cccc1C(F)(F)F [GSK2328680] | 0 | 0 | 7 | 14 | 0 | 16 | 0 | 21 | 0 | 33 | 0
7 | NS(=O)(=O)c1cccc(N/C=C2\C(=O)Nc3ccc(S(=O)(=O)Cc4c(Cl)cccc4Cl)cc32)c1 [GSK398099] | 0 | 12 | 22 | 0 | 39 | 4 | 20 | 0 | 0 | 27 | 7
8 | Nc1ncnc2occ(-c3ccc4c(c3)CCN4C(=O)Cc3cc(F)ccc3F)c12 [GSK2645446] | 0 | 0 | 0 | 4 | 66 | 0 | 0 | 0 | 0 | 24 | 7
9 | COc1cccc(CNC(=O)NC2CCN(c3ccnc(Nc4ccc(F)cc4)n3)C2)c1 (stereo not shown) [GSK1379723] | 0 | 14 | 8 | 0 | 28 | 100 | 0 | 0 | 0 | 43 | 0
10 | CC(C)c1cc(-c2ccc3c(N)n[nH]c3c2)nc(N)n1 [GSK2250882] | 0 | 19 | 16 | 14 | 33 | 11 | 0 | 9 | 0 | 18 | 43
11 | c1ccc(-c2ccnc3[nH]ccc23)cc1 [SB-693578] | 0 | 8 | 14 | 1 | 93.5 | 25 | 55 | 3 | 0 | 39 | 0
12 | COc1nccc(-c2c(-c3ccc(F)cc3)ncn2CCCN2CCOCC2)n1 [SB-282852] | 0 | 0 | 0 | 0 | 0 | 11 | 31 | 81 | 62 | 0 | 46
13 | COc1ccc(-c2coc3ccc(-c4nnc(C)o4)cc23)cc1 | 9 | 9 | 0 | 1 | 0 | 0 | 18 | 0 | 14 | 0 | 0
14 | CNCc1ccc2nc(NC(=O)c3ccc(C(C)(C)C)cc3)cn2c1 | 22 | 3 | 0 | 7 | 30 | 3 | 15 | 83 | 0 | 0 | 26
15 | O=C(Nc1n[nH]c2nc(-c3cccs3)c(Br)cc12)C1CC1 [SB-735297] | 11 | 0 | 8 | 0 | 95.3 | 30 | 0 | 4 | 2 | 0 | 0
16 | COC(=O)C(Cc1ccccc1)NC(=O)NC1CCN(c2ccnc(Nc3ccc(F)cc3)n2)C1 (stereo not shown) [GSK1379714] | 0 | 7 | 0 | 0 | 82 | 5 | 7 | 0 | 0 | 0 | 12

Row | Compound | %Inh (YANK2) [%] | %Inh (YANK3) [%] | %Inh (YES) [%] | %Inh (YSK1) [%] | %Inh (YSK4) [%] | %Inh (ZAK) [%] | %Inh (ZAP70) [%] | %Inh (p38-alpha) [%] | %Inh (p38-beta) [%] | %Inh (p38-delta) [%] | %Inh (p38-gamma) [%]
17 | Cc1ccc(NC(=O)Nc2ccc(Cl)c(C(F)(F)F)c2)cc1-c1ccc(C(=O)Nc2ccncc2)cc1 [GSK1398470] | 0 | 10 | 7 | 0 | 72 | 59 | 0 | 95.9 | 96.2 | 0 | 27
18 | Cn1cncc1-c1cc2c(Nc3ccc(OCc4ccccc4)cc3)ncnc2cn1 [GW281179] | 0 | 15 | 19 | 4 | 27 | 43 | 20 | 0 | 0 | 52 | 0
19 | Nc1nccc(-c2c(-c3ccc(F)cc3)ncn2C2CCN(Cc3ccccc3)CC2)n1 [SB-219980] | 64 | 30 | 0 | 0 | 34 | 0 | 21 | 99.7 | 18 | 0 | 0
20 | FC(F)(F)c1ccccc1-c1cc(-c2c[nH]nc2-c2ccccn2)ccn1 [GW679396] | 18 | 13 | 0 | 0 | 0 | 0 | 0 | 95.4 | 18 | 17 | 0
21 | CSc1ccc(-c2nc3n(c2-c2ccncc2)CCC3)cc1 [SKF-105561] | 6 | 0 | 7 | 0 | 7 | 3 | 0 | 51 | 7 | 0 | 30
22 | CC(=O)c1c(C)c2cnc(Nc3ccn(C)n3)nc2n(C2CCCC2)c1=O | 0 | 2 | 1 | 0 | 18 | 0 | 0 | 0 | 0 | 15 | 0
23 | COc1cc2ncnc(Nc3cccc(Br)c3)c2cc1OC.Cl [GI230329] | 0 | 13 | 3 | 4 | 63 | 12 | 0 | 47 | 0 | 46 | 66
24 | Cc1ccc(NC(=O)Nc2ccc(Cl)cc2)cc1-c1ccc(C(=O)Nc2ccncc2)cc1 [GSK1398472] | 4 | 0 | 17 | 15 | 56 | 64 | 7 | 72 | 34 | 42 | 23
25 | COc1ccc(Nc2nccc(N3CCC(NC(=O)C(C)c4ccc(Cl)cc4)C3)n2)cc1 (stereo not shown) [GSK1379735] | 7 | 15 | 13 | 0 | 0 | 5 | 2 | 0 | 24 | 29 | 22
26 | CC(C)c1ccc(O)cc1Nc1ccnc2ccc(C(F)(F)F)cc12 [GW482059] | 2 | 0 | 0 | 0 | 73 | 9 | 0 | 0 | 0 | 1 | 0
27 | CNc1nc(-c2ccc3c(N)n[nH]c3c2)cc(N2C[C@@H](C(=O)Nc3ccccc3)CC[C@H]2C)n1 [GSK2298859] | 89 | 32 | 2 | 0 | 17 | 0 | 0 | 22 | 0 | 0 | 0
28 | Cc1ccc(-c2nc(Nc3ccncc3)c3ccccc3n2)s1 [GSK189015] | 12 | 28 | 5 | 0 | 0 | 0 | 0 | 0 | 0 | 49 | 12
29 | CC[C@@H]1CO[C@H](C(=O)Nc2ccccc2)CN1c1cc(-c2ccc3c(N)n[nH]c3c2)nc(NC)n1 [GSK2376236] | 77 | 0 | 0 | 6 | 1 | 0 | 0 | 8 | 0 | 26 | 0
30 | Cc1cnc(N)c(/C=C/c2cncc(C(=O)NCCc3ccc(Cl)cc3Cl)c2)c1.Cl [GSK190937] | 0 | 26 | 20 | 4 | 27 | 16 | 0 | 29 | 0 | 25 | 52
31 | CNc1nc(-c2ccc3c(N)n[nH]c3c2)cc(N2C[C@@H](C(=O)NC3CCCCC3)OC[C@H]2C)n1 [GSK2375584] | 2 | 22 | 14 | 5 | 15 | 0 | 0 | 23 | 0 | 42 | 23
32 | CC(=O)c1c(C)c2cnc(Nc3ccc(N4CCNCC4)cn3)nc2n(C2CCCC2)c1=O | 0 | 0 | 6 | 0 | 10 | 0 | 0 | 0 | 0 | 22 | 6
